Measured values from PubChem BioAssay AID602313 (National Center for Advancing Translational Sciences (NCATS), 2012).
In all, about 390,000 compounds went through this assay and about 760 (0.19%) were called active. Not shown: some 3% with an inconclusive outcome. Calls come from the whole dose curve; as a rule, active = well fitted inhibition curve with a large enough effect; inconclusive = small, poorly fitted or top-dose-only effect; inactive = flat fitted curve, though single readings scatter. Shown is part of a subset that was picked to be rich in actives. Entries that show only a call come without a potency.

experiment: qHTS for Inhibitors of Vif-A3F Interactions: qHTS; details: HeLa A3F-eYFP + Vif (tagged APOBEC3F with the HIV-1 protein that degrades it), YFP fluorescence increase; series mostly up to 46.1 µM; note: nearly all actives have a fitted effect of over 65% in size
Summary of the method: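 HeLa cells stably expressing A3F-eYFP plus Vif, plated and incubated overnight at 37 deg C, then exposed to compounds overnight at 37 deg C. Blocked degradation read as raised yellow fluorescence (Ex 488/Em 500-530).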
Potency is the fitted concentration of half-maximal effect.

Compound | Potency
Cc1ccccc1C1CC(c2cccs2)=NN1S(C)(=O)=O (stereo not drawn) | 17.8 µM (active)
CNC(=S)N/N=C/c1ccc(N2CCOCC2)s1 | 1.12 µM (active)
Cn1c(SCC(=O)N2CCCc3ccccc32)nc2ccccc2c1=O | inactive
O=S(=O)(c1ccc(C2CCCCC2)cc1)N1CCN(c2ccc(Cl)c(Cl)c2)CC1 | inactive
O=C(NC1CC(=O)N(c2ccc(F)cc2)C1)C1CCCCC1 (stereo not drawn) | inactive
CCc1nn(CC(=O)N2CCN(c3ccc(Cl)cc3)CC2)c(=O)c2cc3occc3n12 | inactive
O=C(NC(=S)N1CCc2ccccc21)c1ccco1 | 11.2 µM (active)
CSc1ccc(C2c3c(oc4ccccc4c3=O)C(=O)N2CCCN2CCOCC2)cc1 (stereo not drawn) | inactive
CCc1cccc(CC)c1NC(=O)Cn1c(=O)c(-c2cc(C)ccc2NC(C)=O)nc2ccccc21 | inactive
Cc1ccc(N2CC(C(=O)Nc3ccc(N(C)C)cc3)CC2=O)cc1Cl (stereo not drawn) | inactive
Cn1c(=O)c2c(SCC(=O)NCC3CCCO3)nc(-c3ccccc3F)nc2n(C)c1=O (stereo not drawn) | inactive
COc1ccc(-c2nc3cnccn3c2NC2CCCCC2)cc1-c1cccc(Cl)c1 | 22.4 µM (active)
CCc1ccc(N2C(=O)CN(S(=O)(=O)CC)CC2(C)C(=O)NC2CCCCC2)cc1 (stereo not drawn) | inactive
CC(C)c1ccc(NC(=O)Cn2nnc(C(=O)NCCc3ccccc3)c2N)cc1 | inactive
CC(=O)c1ccc(NC(c2ccc(F)cc2)c2nnc(-c3ccccc3)o2)cc1 (stereo not drawn) | inactive
Cc1cccc(Cn2c(SCc3ccc(C(=O)N4CCC(C)CC4)cc3)nc3ccncc32)c1 | inactive
Fc1ccc(CSc2nc(NCc3ccccc3)c3ccccc3n2)cc1 | inactive
S=C(NN=Cc1ccccn1)Nc1ccccn1 | 11.2 µM (active)
Cc1ccc(C(=O)C(=S)N2CCOCC2)cc1 | inactive
Cc1ccc(NC(=O)c2oc3ccc(S(=O)(=O)N4CCCCC4)cc3c2C)cc1Cl | inactive
O=C(N/C(=C/c1ccc(Cl)cc1)C(=O)N1CCCCC1)c1ccco1 | inactive
O=C(Nc1ccc(Br)cc1)c1cc2nc(-c3ccccc3)cc(-c3ccccc3)n2n1 | inactive
Cc1cc(C(=O)Nc2cccc(C(F)(F)F)c2)c2c(C)nn(-c3cccc(F)c3)c2n1 | inactive
O=C(C[n+]1ccc2c(c1)nnn2-c1ccccc1)c1ccc(Cl)cc1 | inactive
Cc1ccc(N=Cc2c(O)n(-c3nccs3)c(=O)c3ccccc23)c(C)c1 | 25.1 µM (active)
CCCn1c(=N)c(C(=O)NCc2ccccc2)cc2c(=O)n3cccc(C)c3nc21 | inactive

Compound | Potency
CC(=O)c1cccc(NC(=O)C2CCCN2S(=O)(=O)c2cccc3nsnc23)c1 (stereo not drawn) | inactive
CCCCOC(=O)/C(C#N)=C/c1ccc(-c2cccc(C(F)(F)F)c2)o1 | inactive
O=c1cc(COc2cccc(C(F)(F)F)c2)nc2sc3c(n12)CCCC3 | inactive
COC(=O)c1c(NC(=O)c2cc(=O)c3c(C)cc(C)cc3o2)sc2c1CCCC2 | inactive
O=C(Nc1cccc2c1N(C(=O)c1ccco1)CCC2)c1ccco1 | inactive
CCOc1ccc2nc(N3CCC(C(=O)Nc4cc(C)ccc4C)CC3)sc2c1 | inactive
Cc1ccc(NC2=C(c3ccc(C(F)(F)F)cc3)C(=O)c3ccccc32)cc1F | inactive
CCOc1ccc(/C=C(\C#N)c2nc3ccccc3c(=O)[nH]2)cc1OC | inactive
Cc1ccc(C)c(Oc2c(C(F)(F)F)oc3c(CN4CCN(C)CC4)c(O)ccc3c2=O)c1 | inactive
COc1ccccc1NC(=O)CN1C(=O)c2ccccc2Sc2ccc(C(=O)N3CCCC3)cc21 | inactive
O=[N+]([O-])c1cc(S(=O)(=O)Nc2cccc(Cl)c2)ccc1N=Nc1c(O)[nH]c2ccccc12 | inactive
CC1CCC(N2CC(=O)N(CCC3=CCCCC3)C(c3ccc(F)cc3)C2=O)CC1 (stereo not drawn) | inactive
CCCCn1c(N)c(N(CCC(C)C)C(=O)c2ccc(COc3ccccc3)o2)c(=O)[nH]c1=O | inactive
COc1ccc(Cl)cc1S(=O)(=O)N1CCC(c2ccncc2)CC1 | inactive
COC(=O)c1cc(C)sc1NC(=O)CC1Nc2ccccc2NC1=O (stereo not drawn) | inactive
CCOc1ccccc1C(=O)NCc1ccc2c(c1)CCN2C(=O)c1ccc(F)cc1 | inactive
Cn1c(C(=O)Nc2cccc(C(F)(F)F)c2)cc2c(=O)n3ccccc3nc21 | inactive
O=C(COc1ccccc1)NCc1ccc2c(c1)CCN2C(=O)c1ccc(F)cc1 | inactive
CCOC(=O)c1ccc(NC(=O)CC2C(=O)N(c3cccc(OC)c3)C(=O)N2C2CCCCC2)cc1 (stereo not drawn) | inactive
CCOc1ccc(N(Cc2ccccc2)C(=O)c2nc(S(C)(=O)=O)ncc2Cl)cc1 | inactive
COc1ccc(Cl)cc1NC(=O)c1sc2nc3c(cc2c1N)CN(C)CC3 | inactive
COc1cc(/C=C(\C#N)c2nc3ccccc3[nH]2)ccc1O | 12.6 µM (active)
Cc1ccc(CNC(=O)c2ccccc2CCc2ccccc2)cc1 | inactive
COc1cccc(/C=N/NC(=O)c2[nH]nc3c2CCc2ccccc2-3)c1O | 25.1 µM (active)
Cc1ccc(Cc2nc3ccccc3nc2SCC(=O)Nc2cccc(C(F)(F)F)c2)cc1 | inactive
Cc1nc2c(-c3ccccc3)c(C)nn2c(C)c1CCC(=O)NCCc1ccccc1 | inactive

Compound | Potency
O=C1C(Cl)=C(Oc2ccccc2)C(=O)c2ccccc21 | 10 µM (active)
COc1ccc(-c2nc3cnccn3c2NC(C)(C)CC(C)(C)C)cc1O | inactive
COc1ccc(CNC(=O)c2cc3cccc(OC)c3oc2=O)cc1 | inactive
COc1ccccc1NC(=O)CSc1oc(-c2ccco2)nc1S(=O)(=O)c1ccc(Br)cc1 | inactive
CCOc1ccc(S(=O)(=O)c2cn(Cc3ccc(OC)cc3)c3ccc(F)cc3c2=O)cc1 | inactive
Cc1ccc(-n2nc(CO)c(C(=O)NCCc3ccccc3)n2)cc1 | inactive
O=C(CC1Nc2ccccc2NC1=O)Nc1ccccc1 (stereo not drawn) | 12.6 µM (active)
CC(=O)N1CCCc2cc(S(=O)(=O)N3CCC(C(=O)NCc4ccc(F)cc4)CC3)ccc21 | inactive
O=C1c2ccccc2S(=O)(=O)c2cc(N3CCN(c4ccccn4)CC3)ccc21 | inactive
O=c1c2cccnc2n(Cc2cccc(F)c2)c(=O)n1Cc1ccccc1Cl | inactive
CCC(=O)N1CCc2cc(S(=O)(=O)NC(Cc3ccccc3)C(=O)NCc3ccccc3)ccc21 (stereo not drawn) | inactive
COc1ccc(-c2noc(CSc3nc(C)cc(=O)[nH]3)n2)cc1OC | inactive
CCOC(=O)c1cc(-c2ccccc2)n(-c2cccc(C(=O)Nc3cc(OC)cc(OC)c3)c2)c1C | inactive
O=C(/C=C/c1ccccc1)Nc1cc(-c2nc3cc(Cl)ccc3o2)ccc1Cl | inactive
CCCCN(CC)CCCNC(=O)c1nn(C)c2c1CS(=O)(=O)c1ccccc1-2 | inactive
C=CCNC(=S)N/N=C/c1ccc(C)s1 | inactive
Fc1ccc(CNc2nc3ccccc3n3nnnc23)cc1 | 7.94 µM (active)
COc1cc(OC)c(OC)cc1/C=C/c1nc2ccccc2c(=O)n1-c1ccc(Br)c(C)c1 | inactive
CCCN(CCC)c1c([N+](=O)[O-])c(=O)oc2ccccc12 | inactive
Cc1ccc(CNC(=O)c2cccc3c2C(=O)c2ccc(N4CCC(C)CC4)cc2S3(=O)=O)cc1 | 12.6 µM (active)
Cc1ccc(Nc2c(-c3ccc(C)cc3)nc3cnccn23)cc1 | inactive
COc1ccc(NC(=O)CSc2nnc(-c3nnn(-c4ccc(F)cc4)c3C)o2)cc1 | inactive
CCn1c(/C=C/c2ccc([N+](=O)[O-])o2)nc2ccccc2c1=O | 22.4 µM (active)
O=C(CC1NCCc2ccccc21)Nc1cccc(Cl)c1 (stereo not drawn) | inactive
Cc1ncc(CO)c(/C=N/NC(=O)c2cccc(S(=O)(=O)N3CCCC3)c2)c1O | inactive
CCN(CC)C(=O)CSc1nc2cc3c(cc2c(=O)n1CCCC(=O)NCc1ccc2c(c1)OCO2)OCO3 | inactive

Compound | Potency
COc1ccc(-c2nn3c(-c4ccc(OC)cc4)nnc3c3ccccc23)cc1 | inactive
COc1ccc(NC(=O)Cn2cc(C(=O)c3ccncc3)c(=O)c3cc(C)ccc32)cc1Cl | inactive
Cc1cc(C)c2oc(-c3cccc(NC(=O)c4cccc(F)c4)c3C)nc2c1 | inactive
Cc1oc2ncn(CC(C)C)c(=O)c2c1C(=O)N1CCN(c2ccccc2F)CC1 | inactive
Cc1ccc(S(=O)(=O)N(CC(=O)Nc2ccc(Cl)cc2Cl)c2ccccc2C)cc1 | inactive
Cc1cccc(NC(=O)Cn2nc(-c3ccc(Cl)cc3)c3ccccc3c2=O)c1 | inactive
CCCCn1c(N)c(N(CC(C)C)C(=O)c2ccc(Br)o2)c(=O)[nH]c1=O | inactive
CCOC(=O)c1c(C)oc2nc(C)nc(N3CCN(c4ccc(OC)cc4)CC3)c12 | inactive
CCc1nnc(SCc2c(F)cccc2Cl)c2cc3sccc3n12 | inactive
O=C(COc1ccc(Cl)cc1)Nc1ccccc1OCc1cc(=O)n2ccccc2n1 | inactive
CC1=CC(C)(C)Nc2ccc(OC(=O)CN3C(=O)C4CCCCC4C3=O)cc21 (stereo not drawn) | 31.6 µM (active)
CCOc1ccccc1N(C)C(=O)c1cc2c(s1)-c1ccccc1OC2 | inactive
CSc1ccc(NC(=O)Cn2nnnc2-c2ccccc2F)cc1 | inactive
Cc1ccc(CNC(=O)CCc2c(C)nn(-c3ccc(N4CCCC4)nn3)c2C)cc1 | inactive
Cc1ccc(OCCSc2nc3ccc(NC(=O)COc4ccc(C)cc4)cc3s2)cc1 | inactive
CCOc1ccc(S(=O)(=O)Nc2ccc3oc4c(c3c2)CC(C)CC4)cc1 (stereo not drawn) | inactive
O=C(NCC(c1ccc2c(c1)OCO2)N1CCN(c2ccccc2)CC1)C(=O)Nc1ccccc1F (stereo not drawn) | inactive
CCOc1ccc2oc(=O)cc(CN3CCN(C(=O)c4ccc(F)cc4)CC3)c2c1 | inactive
Cc1ccccc1NC(=O)COc1cccc2c1CCNC2=O | inactive
Oc1[nH]c2ccccc2c1N=Nc1c(F)c(F)c(F)c(F)c1F | 25.1 µM (active)
Cc1nnc(NCc2ccccc2)c2c1nnn2Cc1ccc(F)cc1 | inactive
O=C(OCc1nc2ccccc2[nH]1)C1CCCCC1 | inactive
CCCn1c(NCc2ccccc2F)nc2ccccc21 | inactive
Cc1cc(C)cc(NC(=O)CSc2nc(=O)n(CCN3CCOCC3)c3c2CCC3)c1 | inactive
Cc1cc(=O)n(CC(=O)Nc2cccc([N+](=O)[O-])c2)c(-n2nc(C)cc2C)n1 | inactive
